High-throughput results: PubChem, National Center for Advancing Translational Sciences (NCATS)
Most compounds without a hit are left out; they make up all but 5.7% or so of the library.
IL1B secr inh: inflammasome signaling inhibition, IL-1 beta readout; THP-1 LPS/ATP IL-1B secretion, AlphaLISA, 16 h; active compounds read low; hit rate 4.7% among 360,000; activity change, % at 57.5 µM; in the data active = activity change below about -50%; inconclusive = mostly about -30% to -49%
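Secreted IL-1B measured by AlphaLISA bead assay after 16 h compound exposure of THP-1 cells; compounds (final up to 57.5 uM) added 1 h before LPS (250 ng/mL) and ATP (1.25 mM) stimulation; lower signal means less secretion.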
TGFb inhibitor: blocks TGF-b signaling; hit rate 1.2% among 410,000; Potency, µM (series often up to 46.1 µM), usual class: inhibitors; HepG2 CAGA-GFP TGF-b/SMAD3 reporter, GFP fluorescence, 18 h; TGF-beta stimulated, 500 pg/mL final; AID 588855; note: nearly all actives have a fitted effect of over 65% in size
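GFP signal (ex488/em500-530) from TGF-beta-stimulated HEPG2 CAGA-GFP cells, 500 pg/mL final, 18 h at 37 degrees C in DMEM plus 1% FBS, normalized to unstimulated and DMSO-stimulated controls.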
ATXN viability: cell viability loss in ATXN counter-screen; hit rate 0.49% among 400,000; AID 651635; S2 cells (HEK-293 line with an ATXN2-luciferase reporter) viability, CellTiter-Fluor protease fluorescence, 24 h; Potency, µM (doses to about 56.7 µM), usual class: cytotoxic; note: nearly all actives have a fitted effect of over 40% in size
HepG2 viability: HepG2 cytotoxicity, counter-screen for TGF-b inhibitors; HepG2 CAGA-GFP viability, ATP luminescence, 18 h; Potency, µM (titrated, usually from 46.1 µM), most hits filed as cytotoxic; hit rate 0.76% among 410,000; AID 588856
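CellTiter-Glo luminescence gave cytotoxicity after 18 hours at 37 degrees C. The cells were HepG2 CAGA-GFP in 1% FBS DMEM, stimulated with 500 pg/mL TGF-beta after compound addition. %Activity was normalised to no-cell wells (complete cell-killing) and DMSO (no toxicity), and curves were fitted and classified.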
ATXN2 expr inh: ATXN2 expression inhibition | HEK-293 ATXN2-luciferase reporter, luminescence, 24 h | Potency, µM (titrated, usually from 57 µM), hits mostly inhibitors | hit rate 0.72% among 360,000 | AID 1745845; note: nearly all actives have a fitted effect of over 55% in size
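qHTS (up to 57 uM final) was run with 24 h compound exposure of reporter cells at 37 °C. Each well was multiplexed: SteadyGlo luminescence measured ATXN2-luciferase expression after a fluorogenic Gly-Phe-AFC viability readout (25 uM final).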
Hits are given with their value; – = inactive; ? = inconclusive; · = no result shown. Unless noted, calls come from the whole dose curve; as a rule, active = well fitted curve in the direction sought with a large enough effect; inconclusive = small, poorly fitted or top-dose-only effect, or another doubt; inactive = no such curve, though single readings can be large; an effect the other way counts as inactive or inconclusive.

SMILES	IL1B secr inh	TGFb inhibitor	ATXN viability	HepG2 viability	ATXN2 expr inh
CC(=O)CSc1ccc(-c2nc3ccccc3[nH]2)cn1	-58	–	–	10µM	–
Cc1ccc(C)c(N2CCN(CCCNC(=O)Cn3c(-c4cccs4)cc4ccccc43)CC2)c1	·	13µM	?	–	25µM
CCc1cccc(NC(=O)CN(C)S(=O)(=O)c2ccc3c(c2)n(C)c(=O)c(=O)n3C)c1	·	–	–	–	–
CCCCN(C)CCCNC(=O)c1cn(CC)c2ccc(S(=O)(=O)N3CCc4ccccc4C3)cc2c1=O	-63	?	–	–	–
Clc1ccccc1OCc1nn2c(-c3ccncc3)nnc2s1	–	–	–	–	–
CCOC(=O)C1=C(CNCc2ccccc2Cl)NC(=O)NC1c1cccc([N+](=O)[O-])c1 (stereo unspecified)	?	–	–	–	–
Cc1ccc(C(=O)CC(=O)c2cc(Cl)ccc2O)cc1	–	?	–	–	–
CCn1ccnc1CN(C)Cc1cn(-c2ccc(C)cc2)nc1-c1cccc(C)c1	-249	?	–	–	·
O=C(Nc1ccccc1)C1CCN(c2nccs2)CC1	–	–	–	–	–
COc1cccc(N/C(SCc2cccc([N+](=O)[O-])c2)=C(/C#N)C(=O)NCc2cccs2)c1	-55.3	–	–	–	–
NCCCNCCCCNC(=O)C(O)NC(=O)CCCCCCN=C(N)N (stereo unspecified)	·	·	–	·	·
Cc1cc2nc(NCCCO)n(CC(=O)c3cc(C(C)(C)C)c(O)c(C(C)(C)C)c3)c2cc1C	-51	?	?	–	–
Cc1nc([N+](=O)[O-])c(Br)n1CC(=O)c1ccc(Br)cc1	-84.0	?	?	–	–
CCN1CCCC1CNC(=O)c1cnn(-c2nccc(-c3cc(OC)ccc3OC)n2)c1C (stereo unspecified)	·	·	–	·	·
Cc1ccc(CNC(=O)CSc2nc3c(sc4ccccc43)c(=O)n2CCCN2CCCC2)cc1	-90	–	–	–	–
O=C(Nc1nc(-c2ccccn2)cs1)c1ccccc1-n1cnnn1	–	?	?	–	10µM
CC(=O)Nc1cccc(C(=O)/C=C/c2ccc(C)cc2)c1	-102	?	?	13µM	–
Clc1ccc(-c2nc3ccc(Cl)cn3c2Cc2cccc(Cl)c2)cc1	–	?	–	–	–
CC1(C)CC(/C=C/c2ccccc2)=Nc2ccccc2N1	-62.4	?	–	–	–
Nc1nonc1N/N=C/c1c(O)ccc2ccccc12	-59.4	?	–	–	–
Cc1cc(C)c2c(c1)c(C)cc1nnc(SCC(=O)c3ccccc3)n12	·	–	·	–	·
CCN(C(=O)CSc1nc(-c2ccccc2)no1)c1cccc(C)c1	·	?	?	–	?
O=C(c1ccc(CN2CCc3ccccc3C2)cc1)N1CCN(c2ccc(F)cc2)CC1	-63	?	?	–	–
CN(CCCNC(=O)C1CCC(=O)N1Cc1ccccc1Cl)c1ccccc1 (stereo unspecified)	–	–	–	–	–
C/C(=N\Nc1nnc2c3ccccc3n(C)c2n1)c1ccc(C)o1	-65.2	–	?	–	–
SMILES	IL1B secr inh	TGFb inhibitor	ATXN viability	HepG2 viability	ATXN2 expr inh
CCOC(=O)CSc1nc(C)c(C(C)=O)cc1C#N	–	–	·	–	·
CCOc1cc(CNC2CCCC2)cc(Cl)c1OCc1ccc(F)cc1	-80.1	?	28.2µM	11.2µM	22.4µM
C(=N\Nc1nc(-c2ccccn2)nc2ccccc12)/c1ccccc1	·	1.78µM	·	–	·
Cc1noc(C)c1S(=O)(=O)N(CC(=O)NCc1ccccc1)c1ccc(C(C)C)cc1	–	–	–	–	–
Nc1ncc(-c2ccccc2)c(-c2ccc(O)cc2O)n1	-92	?	–	–	–
COc1ccc(NC(=O)Nc2nnc(SCC(=O)Nc3cccc(C)c3C)s2)cc1	·	–	·	–	·
COc1cc(NC(=O)CCc2nc3cccnc3n2Cc2cccs2)cc(OC)c1OC	·	?	–	–	–
COC(CNC(=O)c1ccc2c3c(onc13)-c1ccccc1C2=O)OC	-97	11µM	·	–	?
